Measured values reported in PubChem BioAssay (Tox21).
Inconclusive results are not listed. Activity calls are given as the source filed them. Unless noted, calls come from the whole dose curve.

Legend:
[1] = Nuclear factor erythroid 2-related factor 2/antioxidant responsive element (Nrf2/ARE) small molecule agonists: qHTS cell viability counter screen in human keratinocytes (AID 1919968; active = well fitted curve in the direction sought with a large enough effect in the repeat runs; an effect the other way counts as inactive or inconclusive; note: nearly all actives have a fitted effect of over 55% in size; note: potency is the fitted concentration of half-maximal effect)
Method in brief: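 Cytotoxicity was multiplexed with the Nrf2/ARE luciferase assay in the same wells. Stably transfected HaCaT keratinocytes were treated with test compounds for 23 h at 37 C. Cell viability was then measured by CellTiter-Fluor fluorescence.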

[2] = Nuclear factor erythroid 2-related factor 2/antioxidant responsive element (Nrf2/ARE) small molecule agonists: luciferase reporter gene qHTS assay in human keratinocytes (AID 1919969); note: nearly all actives have a fitted effect of over 35% in size; note: potency is the fitted concentration of half-maximal effect
[3] = biological target: KiSS-1 receptor (Homo sapiens) (UniProt Q969F8); experiment: Human kisspeptin (KISS1R) small molecule agonists, calcium flux assay in KISS1R-HEK293 cells (AID 1920064; active = well fitted curve in the direction sought with a large enough effect in the repeat runs; an effect the other way counts as inactive or inconclusive)
Method in brief: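 Agonist activity is monitored as intracellular calcium rise in engineered HEK293 cells carrying human KISS1R. Cells are dye-loaded for 1 h at 37 C before compound addition, and fluorescence is recorded for 3 min.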

[4] = G protein-coupled receptor (GPCR) small molecule agonists, calcium flux assay: HEK293 wild type cell line counter screen (AID 1920065)
Method in brief: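 Seed cells, incubate 18 h (37 C, 5% CO2); add calcium dye, 1 h at 37 C; pin-transfer compounds, ATP control or DMSO; read fluorescence 480/540 nm each second for 3 min.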

[5] = p53 small molecule agonists, cell-based qHTS assay with human liver microsomes (AID 1963577)
Method in brief: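 Cells carrying a p53-responsive bla reporter were rested 5 h (37 C, 5% CO2) before compound transfer. Human liver microsomes plus NADPH, 0.5 mg/mL final apiece, supplied metabolism during the 16 h 37 C exposure.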

[6] = p53 small molecule agonists, cell-based qHTS assay with rat liver microsomes (AID 1963578)
Method in brief: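 Fluorescence from a beta-lactamase reporter under a p53 response element was measured after cells had been incubated 16 h at 37 C with test compound and rat liver microsomes plus NADPH (0.5 mg/mL final each).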

[7] = p53 small molecule agonists, cell-based qHTS assay with human liver microsomes: qHTS cell viability counter screen (AID 1963579); note: nearly all actives have a fitted effect of over 45% in size; note: potency is the fitted concentration of half-maximal effect
Method in brief: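 Seed p53RE-bla cells at 4,000 per well; incubate 5 h at 37 C; add compound, human liver microsomes and NADPH; incubate 16 h at 37 C; add CellTiter-Glo; after 30 min at room temperature, read luminescence.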

[8] = p53 small molecule agonists, cell-based qHTS assay with rat liver microsomes: qHTS cell viability counter screen (AID 1963580); note: nearly all actives have a fitted effect of over 45% in size
Method in brief: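 Counter screen for cytotoxicity under metabolic activation: rat liver microsomes and NADPH, 0.5 mg/mL final each, added with compounds to p53RE-bla HCT-116 cells; 16 h at 37 C, then ATP luminescence read.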

[9] = biological target: 5-hydroxytryptamine receptor 2A (Homo sapiens) (UniProt P28223); experiment: 5-hydroxytryptamine receptor 2A (HTR2A) small molecule antagonists, cell-based qHTS assay (AID 1963586); note: nearly all actives have a fitted effect of over 45% in size
Method in brief: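 CHO cells stably expressing human HTR2A were plated for 18 h at 37 C, then loaded with calcium dye for 1 h. Compounds were preincubated 5 min at room temperature before DOI (4 nM solution) was added. Kinetic fluorescence was read for 3 min.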

[10] = biological target: 5-hydroxytryptamine receptor 2A (Homo sapiens) (UniProt P28223); experiment: 5-hydroxytryptamine receptor 2A (HTR2A) small molecule agonists, cell-based qHTS assay (AID 1963587); note: nearly all actives have a fitted effect of over 30% in size
Method in brief: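 HTR2A-CHO cells, plated 18 h at 37 C/5% CO2, dye-loaded 1 h at 37 C; compounds in DMSO added by pin tool (agonist mode). Intracellular calcium flux read as kinetic fluorescence on FDSS over 2 min at 1 s intervals.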

[11] = biological target: Muscarinic acetylcholine receptor M1 (Homo sapiens) (UniProt P11229); experiment: Cholinergic receptor muscarinic 1 (CHRM1) small molecule antagonists, cell-based qHTS assay (AID 1963588); note: nearly all actives have a fitted effect of over 40% in size; note: potency is the fitted concentration of half-maximal effect
Method in brief: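 Compounds were tested at 15 concentrations in three independent runs. Dye-loaded CHRM1-CHO cells were exposed 5 min at room temperature before stimulation by acetylcholine added at 50nM. Intracellular calcium was read kinetically on FDSS for 3 min.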

[12] = biological target: Muscarinic acetylcholine receptor M1 (Homo sapiens) (UniProt P11229); experiment: Cholinergic receptor muscarinic 1 (CHRM1) small molecule agonists, cell-based qHTS assay (AID 1963589); note: nearly all actives have a fitted effect of over 35% in size
Method in brief: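 Cells were plated and incubated 18 h at 37 C/5% CO2, loaded with calcium dye for 1 h at 37 C, then treated with compounds in DMSO. Fluorescence was recorded kinetically at 1 sec intervals.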

[13] = cAMP Responsive Elements (CRE) small molecule agonists, cell-based qHTS assay (AID 1963590)
Method in brief: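 Cells carrying a CRE-driven beta-lactamase reporter (HEK 293T) are seeded, incubated overnight (18 h), and treated with test compounds for 3 h at 37 C; reporter activity is then detected with a FRET substrate after 2 h at room temperature.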

[14] = cAMP Responsive Elements (CRE) small molecule antagonists, cell-based qHTS assay (AID 1963591; active = well fitted inhibition curve with a large enough effect in the signal ratio in the repeat runs, not every such curve was filed as active; the % refers to the signal ratio)
Method in brief: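 Cells (CRE-bla HEK 293T, DMEM with 10% dialyzed FBS and 25 mM HEPES) are seeded and incubated 18 h. Compounds are added with NKH477 agonist at 0.25 uM final for 3 h, then FRET substrate for 2 h.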

[15] = biological target: Beta-2 adrenergic receptor (Homo sapiens) (UniProt P07550); experiment: Adrenergic beta2 receptor (ADRB2) small molecule antagonists, cell-based qHTS assay (AID 1963592); note: nearly all actives have a fitted effect of over 50% in size; note: potency is the fitted concentration of half-maximal effect; for activity change, negative = inhibition: series mostly up to about 92 µM
Method in brief: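 Assay format: CHO-ADRB2 cells, 18-20hr seeding at 37C/5% CO2, then compound plus 1nM isoproterenol agonist mix for 0.5hr RT. Homogeneous time-resolved fluorescence cAMP detection after 1hr, expressed as 665/615 nm ratio.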

[16] = biological target: D(2) dopamine receptor (Homo sapiens) (UniProt P14416); experiment: Dopamine D2 receptor (DRD2) small molecule agonists, cell-based qHTS assay (AID 1963594); note: nearly all actives have a fitted effect of over 35% in size
Method in brief: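 HEK293 cells stably expressing DRD2 were cultured 24 h at 37 C, then given Ro20-1724 (0.1 mM final) and compounds for 10 min at room temperature. NKH477 (200nM) was then added for 30 min. cAMP was read by HTRF.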

[17] = biological target: D(2) dopamine receptor (Homo sapiens) (UniProt P14416); experiment: Dopamine D2 receptor (DRD2) small molecule antagonists, cell-based qHTS assay (AID 1963595; active = well fitted inhibition curve with a large enough effect in the signal ratio in the repeat runs, with a control signal flat; the % refers to the signal ratio; note: potency is the fitted concentration of half-maximal effect)
Method in brief: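 Stable D2 receptor HEK293 line, 24 h after seeding. Compound preincubated 10 min, then quinpirole (12 nM) with forskolin analogue NKH477 (200 nM), 30 min, room temperature. Detection by time-resolved FRET of cAMP.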

[18] = p53 small molecule agonists, cell-based qHTS assay: qHTS cell viability counter screen (AID 1963581); note: nearly all actives have a fitted effect of over 45% in size; note: potency is the fitted concentration of half-maximal effect
Method in brief: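 Viability was counter-screened in parallel with the p53 agonist reporter by measuring intracellular ATP luminescence in the same HCT-116 p53RE-bla wells after 16 h compound treatment at 37 C.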

[19] = biological target: Beta-2 adrenergic receptor (Homo sapiens) (UniProt P07550); experiment: Adrenergic beta2 receptor (ADRB2) small molecule agonists, cell-based qHTS assay (AID 1963593);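 note: CHO cells stably overexpressing human ADRB2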
Method in brief: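 CHO cells stably over-expressing ADRB2 were plated overnight at 37C, then dosed with compounds plus a stimulation mix containing 100uM IBMX and 25uM Ro-20-1724 for 0.5hr at room temperature. cAMP was measured by HTRF competition, 1hr.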

[20] = p53 small molecule agonists, cell-based qHTS assay (AID 1963582; active = well fitted activation curve with a large enough effect in the signal ratio in the repeat runs, not every such curve was filed as active; the % refers to the signal ratio)
Method in brief: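 Cells carrying a p53-responsive bla reporter are treated with test compounds for 16 h at 37 C; beta-lactamase activity is then detected with LiveBLAzer B/G FRET substrate after 2 h at room temperature.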
% is set by controls: 0 for no effect and ±100 for the full control effect.

Chain of Beta-2 adrenergic receptor (Homo sapiens) (P07550 whole entry, looked up): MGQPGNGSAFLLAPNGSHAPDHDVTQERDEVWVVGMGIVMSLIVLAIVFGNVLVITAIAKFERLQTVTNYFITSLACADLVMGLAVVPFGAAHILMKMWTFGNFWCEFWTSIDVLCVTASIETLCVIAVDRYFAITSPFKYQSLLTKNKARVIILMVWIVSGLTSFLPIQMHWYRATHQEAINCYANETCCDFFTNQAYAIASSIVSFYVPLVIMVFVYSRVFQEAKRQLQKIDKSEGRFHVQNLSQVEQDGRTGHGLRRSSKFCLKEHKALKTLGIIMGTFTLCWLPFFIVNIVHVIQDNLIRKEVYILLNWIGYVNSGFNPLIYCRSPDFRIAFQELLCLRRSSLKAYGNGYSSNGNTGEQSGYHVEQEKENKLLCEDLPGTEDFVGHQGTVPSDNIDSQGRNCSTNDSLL
Chain of KiSS-1 receptor (Homo sapiens) (Q969F8 whole entry, looked up): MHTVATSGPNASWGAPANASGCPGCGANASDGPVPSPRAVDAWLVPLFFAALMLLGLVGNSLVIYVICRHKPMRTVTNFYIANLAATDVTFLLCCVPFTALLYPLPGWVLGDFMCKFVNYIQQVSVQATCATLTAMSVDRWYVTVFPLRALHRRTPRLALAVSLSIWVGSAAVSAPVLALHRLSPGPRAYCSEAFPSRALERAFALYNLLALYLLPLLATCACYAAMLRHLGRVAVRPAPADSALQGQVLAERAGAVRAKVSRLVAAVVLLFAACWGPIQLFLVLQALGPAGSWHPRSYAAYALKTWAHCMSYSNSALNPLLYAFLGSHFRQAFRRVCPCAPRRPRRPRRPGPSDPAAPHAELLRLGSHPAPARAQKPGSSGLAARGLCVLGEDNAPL
Chain of D(2) dopamine receptor (Homo sapiens) (P14416 whole entry, looked up): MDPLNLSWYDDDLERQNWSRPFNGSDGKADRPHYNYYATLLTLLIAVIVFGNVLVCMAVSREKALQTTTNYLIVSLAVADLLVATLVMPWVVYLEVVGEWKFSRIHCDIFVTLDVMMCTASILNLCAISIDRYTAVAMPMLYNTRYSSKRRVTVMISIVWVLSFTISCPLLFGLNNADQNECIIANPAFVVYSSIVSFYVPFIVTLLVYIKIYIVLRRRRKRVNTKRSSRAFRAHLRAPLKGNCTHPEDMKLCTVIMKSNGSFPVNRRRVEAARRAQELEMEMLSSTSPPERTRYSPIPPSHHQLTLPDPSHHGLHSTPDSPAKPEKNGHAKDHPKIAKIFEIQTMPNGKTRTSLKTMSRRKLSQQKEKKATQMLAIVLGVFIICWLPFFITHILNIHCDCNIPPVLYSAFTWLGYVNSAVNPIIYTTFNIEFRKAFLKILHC
Chain of Muscarinic acetylcholine receptor M1 (Homo sapiens) (P11229 whole entry, looked up): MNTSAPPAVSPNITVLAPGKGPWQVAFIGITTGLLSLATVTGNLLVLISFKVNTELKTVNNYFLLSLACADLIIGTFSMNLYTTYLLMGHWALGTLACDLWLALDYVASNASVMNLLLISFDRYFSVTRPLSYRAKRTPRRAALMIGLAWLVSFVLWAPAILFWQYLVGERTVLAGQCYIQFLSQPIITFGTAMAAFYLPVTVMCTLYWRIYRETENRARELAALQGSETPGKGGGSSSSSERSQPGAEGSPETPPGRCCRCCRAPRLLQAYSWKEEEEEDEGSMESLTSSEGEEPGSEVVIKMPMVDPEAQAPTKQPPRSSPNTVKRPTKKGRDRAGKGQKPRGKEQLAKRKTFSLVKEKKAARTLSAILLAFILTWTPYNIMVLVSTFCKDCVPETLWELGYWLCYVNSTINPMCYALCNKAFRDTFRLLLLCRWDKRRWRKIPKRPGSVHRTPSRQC
Chain of 5-hydroxytryptamine receptor 2A (Homo sapiens) (P28223 whole entry, looked up): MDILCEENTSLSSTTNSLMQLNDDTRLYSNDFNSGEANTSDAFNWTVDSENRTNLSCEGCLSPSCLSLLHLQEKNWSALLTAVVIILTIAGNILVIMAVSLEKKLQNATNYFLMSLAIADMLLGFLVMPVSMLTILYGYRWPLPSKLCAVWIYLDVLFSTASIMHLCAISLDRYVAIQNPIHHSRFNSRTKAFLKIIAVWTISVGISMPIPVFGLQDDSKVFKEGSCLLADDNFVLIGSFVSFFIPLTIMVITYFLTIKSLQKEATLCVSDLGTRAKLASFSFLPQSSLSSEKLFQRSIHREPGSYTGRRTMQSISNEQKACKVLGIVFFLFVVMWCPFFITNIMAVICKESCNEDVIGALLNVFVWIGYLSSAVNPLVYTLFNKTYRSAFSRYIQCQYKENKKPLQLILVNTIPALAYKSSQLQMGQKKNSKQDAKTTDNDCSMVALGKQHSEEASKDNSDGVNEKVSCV

Cc1nc(N)nc(N)c1-c1ccc(Cl)c(Cl)c1
inactive: Potency [1] | Potency [2] | Potency [3] | Potency [4] | Potency [5] | Potency [6] | Potency [7] | Potency [8] | Potency [9] | Potency [10] | Potency [12] | Potency [13] | Potency [14] | Potency [15] | Potency [16] | Potency [17]
active: Potency [11] 7.29 µM

Nc1c[n+](N2CCOCC2)no1
inactive: Potency [1] | Potency [2] | Potency [4] | Potency [8] | Potency [18] | Potency [9] | Potency [10] | Potency [11] | Potency [12] | Potency [13] | Potency [14] | Potency [15] | Potency [19] | Potency [16] | Potency [17]

CCCCOCC(C)OCC(C)O (centres undefined)
inactive: Potency [1] | Potency [2] | Potency [4] | Potency [7] | Potency [9] | Potency [10] | Potency [12] | Potency [13] | Potency [14] | Potency [15] | Potency [19] | Potency [16] | Potency [17]

Cc1cc(C(C#N)c2ccc(Cl)cc2)c(Cl)cc1NC(=O)c1cc(I)cc(I)c1O (centres undefined)
inactive: Potency [2] | Potency [4] | Potency [7] | Potency [16] | Potency [17]
active: Potency [1] 29.8 µM | Potency [18] 5.61 µM

C=C1CC[C@H]2C[C@@H]1C2(C)C
inactive: Potency [1] | Potency [2] | Potency [4] | Potency [7] | Potency [18] | Potency [9] | Potency [10] | Potency [12] | Potency [13] | Potency [14] | Potency [15] | Potency [19] | Potency [16] | Potency [17]

COc1cc(C(C)C)c2c(c1)S(=O)(=O)N(COc1cc(=O)n3cccc(OCCN4CCCCC4)c3n1)C2=O
active: Potency [2] 2.91 µM
inactive: activity change, negative = cytotoxicity [1] -10.3% [at 19 µM] | activation [4] 1.49% [at 11.8 µM] | activity change, negative = cytotoxicity [8] -0.988% [at 13.5 µM] | activity change, negative = cytotoxicity [18] -1.9% [at 13.5 µM] | activity, negative = inhibition [9] 4.6% [at 12.7 µM] | activation [10] -1.78% [at 15.9 µM] | activity, negative = inhibition [11] -3.39% [at 12.6 µM] | activation [12] -0.958% [at 15.8 µM] | activity change, negative = inhibition [15] 1.57% [at 19 µM] | activation [16] -15.5% [at 19 µM]

C[C@]12CCC(=O)C=C1C=C[C@@H]1[C@@H]2CC[C@@]2(C)[C@H]1CC[C@@]21CCC(=O)O1
inactive: Potency [1] | Potency [2] | Potency [3] | Potency [4] | Potency [5] | Potency [6] | Potency [7] | Potency [18] | Potency [20] | Potency [9] | Potency [10] | Potency [12] | Potency [15] | Potency [19] | Potency [17]

CCOC(=O)Nc1ccc2c(c1)N(C(=O)CCN1CCOCC1)c1ccccc1S2
inactive: Potency [1] | Potency [2] | Potency [3] | Potency [4] | Potency [6] | Potency [8] | Potency [18] | Potency [20] | Potency [10] | Potency [12] | Potency [13] | Potency [15] | Potency [19] | Potency [16] | Potency [17]
active: Potency [11] 0.918 µM

CC(=O)C(=O)CC(C)C
inactive: Potency [1] | Potency [2] | Potency [3] | Potency [4] | Potency [7] | Potency [8] | Potency [18] | Potency [9] | Potency [10] | Potency [11] | Potency [12] | Potency [13] | Potency [14] | Potency [15] | Potency [16]

Cc1cc2c(C(C)C)c(O)c(O)c(C=O)c2c(O)c1-c1c(C)cc2c(C(C)C)c(O)c(O)c(C=O)c2c1O
inactive: Potency [2] | Potency [3] | Potency [4] | Potency [5] | Potency [11] | Potency [12] | Potency [15] | Potency [16]
active: Potency [1] 10.6 µM | Potency [7] 17.8 µM | Potency [18] 11.2 µM

CC1(C)SC(C)(C)SC(C)(C)S1
inactive: Potency [1] | Potency [2] | Potency [3] | Potency [4] | Potency [7] | Potency [8] | Potency [18] | Potency [9] | Potency [10] | Potency [11] | Potency [12] | Potency [13] | Potency [15] | Potency [19] | Potency [16] | Potency [17]

Cc1nc2sccn2c(=O)c1CCN1CCC(=C(c2ccc(F)cc2)c2ccc(F)cc2)CC1
inactive: Potency [2] | Potency [3] | Potency [4] | Potency [6] | Potency [8] | Potency [18] | Potency [10] | Potency [12] | Potency [16]
active: Potency [1] 26.6 µM | Potency [11] 2.59 µM | Potency [17] 26.6 µM

O=C(O)CCCCCCCCCC(=O)O
inactive: Potency [1] | Potency [2] | Potency [3] | Potency [4] | Potency [5] | Potency [7] | Potency [8] | Potency [18] | Potency [9] | Potency [10] | Potency [11] | Potency [12] | Potency [13] | Potency [14] | Potency [15] | Potency [16] | Potency [17]

CCCC(CC)c1ccccc1 (centres undefined)
inactive: Potency [1] | Potency [2] | Potency [3] | Potency [4] | Potency [6] | Potency [7] | Potency [8] | Potency [18] | Potency [9] | Potency [10] | Potency [11] | Potency [12] | Potency [13] | Potency [14] | Potency [15] | Potency [16] | Potency [17]

FC1(F)C(F)(F)C(F)(F)C2(F)C(F)(F)C(F)(F)C(F)(F)C(F)(F)C2(F)C1(F)F (centres undefined)
inactive: Potency [1] | Potency [2] | Potency [3] | Potency [4] | Potency [6] | Potency [7] | Potency [8] | Potency [18] | Potency [20] | Potency [9] | Potency [10] | Potency [11] | Potency [12] | Potency [13] | Potency [14] | Potency [15] | Potency [19] | Potency [17]

c1coc(Cn2cccc2)c1
active: Potency [15] 30.6 µM
inactive: Potency [1] | Potency [2] | Potency [3] | Potency [4] | Potency [5] | Potency [7] | Potency [8] | Potency [18] | Potency [20] | Potency [9] | Potency [11] | Potency [13] | Potency [14] | Potency [17]
